Our source for the inhibition values is PubChem BioAssay AID743126 (The Scripps Research Institute Molecular Screening Center, 2013).

Hit rate of the full screen: of about 370,000 compounds, about 2,100 (0.57%) were called active.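 The calls were made as follows: active = inhibition above mean plus 3 SD of compounds lying within the high and low control bounds (cut at about 19% in these data); inactive = the rest.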 Shown is part of a subset that was picked to be rich in actives.

Chain of Group 3 secretory phospholipase A2 (Homo sapiens) (Q9NZ20 whole entry, looked up): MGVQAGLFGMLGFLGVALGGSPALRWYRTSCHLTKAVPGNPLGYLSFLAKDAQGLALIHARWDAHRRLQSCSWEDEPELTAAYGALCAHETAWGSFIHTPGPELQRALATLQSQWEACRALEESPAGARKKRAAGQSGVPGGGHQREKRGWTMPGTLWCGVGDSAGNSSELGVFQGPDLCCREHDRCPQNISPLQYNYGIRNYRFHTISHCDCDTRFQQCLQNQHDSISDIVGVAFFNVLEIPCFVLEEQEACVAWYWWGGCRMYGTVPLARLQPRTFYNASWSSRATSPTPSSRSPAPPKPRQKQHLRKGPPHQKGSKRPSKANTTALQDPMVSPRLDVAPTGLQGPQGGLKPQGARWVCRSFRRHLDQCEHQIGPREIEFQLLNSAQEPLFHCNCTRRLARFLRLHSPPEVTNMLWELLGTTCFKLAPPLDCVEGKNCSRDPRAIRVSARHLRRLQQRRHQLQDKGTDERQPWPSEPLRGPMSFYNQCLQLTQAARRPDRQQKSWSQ

This assay has as its target Group 3 secretory phospholipase A2 (Homo sapiens) (UniProt Q9NZ20). In words: HGIII-sPLA2 enzyme inhibition – biochemical, QFRET, BODIPY PC-A2 liposome substrate, primary screen (AID 743126).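 Also: 0% = median of test compound wells and 100% = no enzyme DMSO wells.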 The note with it: QFRET BODIPY PC-A2 liposome hydrolysis, fluorescence; at 12.2 µM; hits give high values.
Regarding `C[C@]12CCC3C(CC[C@H]4C[C@@H](O)CC[C@]34C)C1CC[C@@H]2O` (stereo not given in full), the inhibition is 21.1% (active).

Regarding `O=C(COC(=O)c1ccccc1)Nc1ccc(Cl)cc1C(=O)c1ccccc1`, the inhibition is 21.3% (active).

For the molecule `CC1=CC(=Cc2sc3ccccc3[n+]2C)C=C(C)O1`, the inhibition is 5.85% (inactive).

Regarding `COc1ccc(C(=O)C2CN(C)CC2C(=O)c2ccc(OC)cc2)cc1` (stereo not given), the inhibition was -10.5% (inactive).

Regarding `C[C@@]1([C@@H](NP(=O)(c2ccccc2)c2ccccc2)c2ccccc2)C[C@H]1CCO`, the inhibition is -0.39% (inactive).

`C[C@]12CCC3C(CC[C@H]4[C@H](O)[C@H](O)CC[C@]34C)C1CC[C@@H]2O` (stereo not given in full): the inhibition was 11.6% (inactive).

Consider `O=C(CCNS(=O)(=O)c1ccccc1)Nc1ccc(Cl)cc1C(=O)c1ccccc1`, for which the inhibition is -26.4% (inactive).

As to `CNC(=O)O/N=C(\N)Cc1csc2ccc(Cl)cc12`, the inhibition is -5.86% (inactive).

In the case of `C[C@]12CC[C@H](O)CC1=C([N+](=O)[O-])CC1C2CC[C@@]2(C)C1CC[C@@H]2O` (stereo not given in full), the inhibition is -3.04% (inactive).

For `CN1CCN(C(=S)SCC(=O)Nc2ccc(Cl)cc2C(=O)c2ccccc2)CC1`, the inhibition is -21.3% (inactive).
